These results are taken from PubChem BioAssay AID736 (The Scripps Research Institute Molecular Screening Center, 2007).

For orientation: inhibition means the relative decrease from the control value, in per cent.

The whole screen tested about 97,000 compounds, of which about 210 (0.22%) were called active. Only a selection was taken, and actives are over-represented in it overall. Unmarked numbers belong to inactive results. Cut-off read from the data, not from the text of the source: active = inhibition above about 45%; inactive = the rest.

In the assay the target is Sphingosine 1-phosphate receptor 2 (Homo sapiens) (UniProt O95136). As to the kind of experiment: blockers of S1P2 receptor signalling – cell-based, primary screen (AID 736).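 Note: CRE beta-lactamase reporter cells expressing human S1P2 stimulated with S1P; 0% = agonist at EC80 alone and 100% = agonist plus reference antagonist.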 The conditions noted are these: cell-based S1P2 antagonist assay, at 5 µM, stronger effect = higher value.
Sequence of Sphingosine 1-phosphate receptor 2 (Homo sapiens) (O95136 whole entry, looked up): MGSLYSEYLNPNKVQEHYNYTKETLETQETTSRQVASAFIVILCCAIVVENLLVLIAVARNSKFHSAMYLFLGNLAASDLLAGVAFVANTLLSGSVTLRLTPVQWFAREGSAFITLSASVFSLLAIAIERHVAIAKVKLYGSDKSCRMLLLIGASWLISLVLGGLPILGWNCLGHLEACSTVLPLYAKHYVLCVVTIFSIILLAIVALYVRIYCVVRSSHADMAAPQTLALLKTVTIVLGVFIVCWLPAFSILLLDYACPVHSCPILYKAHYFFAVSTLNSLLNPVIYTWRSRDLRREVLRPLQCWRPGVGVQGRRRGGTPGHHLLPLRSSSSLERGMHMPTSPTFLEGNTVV
As for `CC(C)(C)c1ccc(C(=O)NNC(=O)Cc2ccccc2)cc1`, the inhibition was -7.08%.

As to `O=[N+]([O-])c1ccccc1/C=N/n1c(COc2ccccc2)n[nH]c1=S`, the inhibition was 18.3%.

Regarding `COc1ccc(Cl)cc1NC(=O)CN(C)C(=O)CNC(=O)C12CC3CC(CC(C3)C1)C2`, the inhibition was -3.56%.

As to `CCOC(=O)c1sc(NC(=O)CSc2nc(C)cc(C(F)(F)F)n2)c(C#N)c1C`, the inhibition is -9.87%.

On to `COc1ccc(Nc2ncc(C(=O)N3CCN(c4ccccc4OC)CC3)c3ccccc23)cc1`, for which the inhibition is -4.51%.

On to `O=C(Nc1nnc(CCOCCOCCc2nnc(NC(=O)c3ccco3)s2)s1)c1ccco1`, for which the inhibition was 0.16%.

`CCCCNC(=O)C1CCCNC1=O` (configuration not stated): the inhibition was 0.22%.

`COc1ccc(/C=C(\NC(=O)c2ccc(OC)c(OC)c2)C(=O)NCCc2c[nH]c3ccccc23)cc1`: the inhibition is 8.6%.

For the compound `CC(=O)Oc1ccc(C(C)=O)c2c1OCCO2`, the inhibition was -13%.

Turning to `Cc1nn(C)cc1/C=N/NC(=O)c1sc2ccccc2c1Cl`, the inhibition was -19.2%.

For the compound `CNC(=O)/C(=C\C=C\c1ccccc1)NC(=O)c1ccc([N+](=O)[O-])cc1`, the inhibition is 10.7%.

Regarding `CCn1c(CNC(=O)c2ccccc2)nnc1SCC(=O)N1CCN(c2ccccc2)CC1`, the inhibition is 2.56%.

On to `CC1CC(C)CN(CC(=O)N2c3ccccc3CCc3ccccc32)C1` (configuration not stated), for which the inhibition was 3.76%.

Regarding `O=C(CCNS(=O)(=O)c1ccccc1C(F)(F)F)NCc1ccc2c(c1)OCO2`, the inhibition was -42.1%.

As to `Clc1ccc(Cl)c(Oc2ccc(Oc3nc(Cl)ccc3Cl)cc2)n1`, the inhibition is -3.25%.

For the compound `Cc1noc(COc2ccccc2OCc2onc(C)c2Cl)c1Cl`, the inhibition was -6.44%.

Regarding `Clc1ccccc1SCc1nc2ccccc2[nH]1`, the inhibition was 11.2%.

Regarding `COc1ccc2[nH]c(=O)c(CNc3ccc(C)c(C)c3)cc2c1`, the inhibition is 17.9%.

With `CC1(C)NC(=O)N(CCCCSc2ccc(Cl)cc2)C1=O`, the inhibition was 11.3%.

With `O=C(NNC(=O)c1cccnc1)Nc1ccccc1`, the inhibition was 8.67%.

Turning to `CC(C)CCOc1ccc(C(=O)C[N+]2(C)CCOCC2)cc1`, the inhibition is 8.2%.

For `C=C(C)C(=O)Nc1cccc(C(C)=O)c1`, the inhibition is -17.2%.

For the compound `Clc1ccc(CSc2nnc(/C=C/c3ccccc3)o2)c(Cl)c1`, the inhibition was -0.17%.

For `CCn1c2ccccc2c2cc(NC(=S)N3CCOCC3)ccc21`, the inhibition is 7.28%.

Turning to `CCOC(=O)c1cc(C#N)c(N2CCCCC2)nc1-c1ccccc1`, the inhibition was 1.48%.

As for `O=C(/C=C/Sc1ncn[nH]1)c1ccc(Cl)cc1`, the inhibition is 59.7% (active).

On to `Cc1ccc(N(Cc2ccc(C(=O)Nc3ccccc3C(=O)NCc3ccco3)cc2)S(C)(=O)=O)cc1C`, for which the inhibition was 29.7%.

On to `O=C(/C=C/c1cc2c(cc1Br)OCO2)NCc1ccc(Cl)cc1`, for which the inhibition is 12.8%.

As for `O=C1c2ccccc2NC(c2ccc(-c3cccc(Cl)c3)o2)N1O` (configuration not stated), the inhibition is 9.34%.

As for `N=c1oc2ccccc2cc1C(=O)N/N=C/c1ccccc1`, the inhibition is 10.7%.

Take `Brc1ccc(-c2nnc(-c3ccccc3)o2)o1`: the inhibition is -21.1%.

Regarding `COc1ccc(C(=O)Cc2cnn(-c3ccccc3)c2)c(O)c1`, the inhibition is -22.1%.

Regarding `CCOC(=O)c1c(NC(=O)c2ccc(N3CCOCC3)c([N+](=O)[O-])c2)sc(C)c1C`, the inhibition was -6.51%.

For `Cc1cc(C)cc(OCC(=O)NNC(=O)c2cc3ccccc3oc2=O)c1`, the inhibition was -16.6%.

With `Cc1cc(N2CCN(Cc3ccc4c(c3)OCO4)CC2)n2ncnc2n1`, the inhibition is 13.4%.

Take `COc1ccc(C2CC(=O)Nc3sc(=N)c4c(N)c(C#N)c(N)nc4c32)cc1OC` (configuration not stated): the inhibition was -38.4%.

Consider `COc1ccc(C2C(C(C)=O)=C(O)C(=O)N2Cc2cccnc2)cc1` (configuration not stated), for which the inhibition is 5.26%.

Take `COc1cccc(NC(=O)Cc2ccc(C)cc2)c1`: the inhibition was -17%.

On to `Cc1ccc(-c2cnc(NC(=O)CCC(=O)N(C)Cc3ccccc3)n2C)cc1`, for which the inhibition was 15.9%.

As to `CS(=O)(=O)Nc1cccc(C2=NN(S(=O)(=O)c3ccccc3)C(c3cccs3)C2)c1` (configuration not stated), the inhibition is 21.1%.

With `Cc1cc2nc(SCCN3CCOCC3)[nH]c2cc1C`, the inhibition was 6.34%.

As to `CCCSC(=S)NC1CCS(=O)(=O)C1` (configuration not stated), the inhibition is 15.8%.

As for `Cc1nc2ccccc2cc1O`, the inhibition was -18.9%.

In the case of `O=C(NC1CCCCC1)c1ccc(CNc2c(N3CCOCC3)c(=O)c2=O)cc1`, the inhibition is -21.1%.

`O=C(NCN1CCN(CCO)CC1)c1cnccn1`: the inhibition is 4.69%.

With `CCN(CC)CCn1c2ccc(Cl)cc2c2nc(C)sc21`, the inhibition is -30.3%.

Consider `Cc1ccc(-c2cc(C(=O)NCC3CCCO3)c3ccccc3n2)o1` (configuration not stated), for which the inhibition was 6.28%.

Take `CCC(C)NC(=O)CSC1=Nc2ccccc2C2=NC(CCC(=O)NCc3ccco3)C(=O)N12` (configuration not stated): the inhibition is 1.95%.

Turning to `CC1CCN(CC(=O)c2c[nH]c3ccccc23)CC1`, the inhibition is 12.6%.

Take `COc1ccc(C(=O)Nc2nc(-c3ccc(S(=O)(=O)N4CCOCC4)cc3)cs2)cc1`: the inhibition is 19.7%.

Take `FC(F)(F)c1nnc2ccc(N3CCN(c4ccccc4)CC3)nn12`: the inhibition is 0.81%.

As to `CCOC(=O)c1ccccc1NS(=O)(=O)c1ccc(OC)cc1`, the inhibition is -9.6%.

Regarding `Cc1cc(C)n2nc(C(=O)NC(C)(C)C)nc2n1`, the inhibition was -24.4%.

As to `O=C(Nc1ccc2c(c1)OCCO2)c1ccc(Cl)c(S(=O)(=O)N2CCCCC2)c1`, the inhibition is -2.73%.

Take `CCOc1cccc(C(=O)Nc2nnc(-c3cccs3)s2)c1`: the inhibition was -13.1%.

With `CC(N=Cc1nc(-c2ccccc2)oc1O)c1ccccc1` (configuration not stated), the inhibition was -15.5%.

On to `CC(C)(C)n1nnnc1C(c1ccc(F)cc1)N1CCN(Cc2ccc3c(c2)OCO3)CC1` (configuration not stated), for which the inhibition is 9.67%.

With `CCOc1ccc(C(O)Cc2nc3ccccc3n2C)cc1` (configuration not stated), the inhibition was -0.2%.

Regarding `CCOC(=O)C1(S(=O)(=O)c2ccccc2)CCN(Cc2ccccc2)CC1`, the inhibition is 17%.

On to `O=C1CCCN1CCCNc1ncnc2c1[nH]c1ccccc12`, for which the inhibition was 15.4%.

Take `O=C1Cc2ccccc2Sc2ccc(Cl)cc21`: the inhibition is 1.39%.

`COc1cccc(/C=N\Nc2nncc(-c3ccccc3)n2)c1`: the inhibition is 20.6%.
